The test in a line: NCI Yeast Anticancer Drug Screen. Data for the wt2 strain (AID 169).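 Note: 0% = growth of vehicle-treated yeast cultures.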 The note with it: S. cerevisiae wt2 strain growth inhibition, active compounds read high. Here is the method: Growth inhibition of yeast strains with defined genetic alterations is measured as a screen for potential anti-cancer activity. Selected strains with alterations in DNA damage repair or cell cycle control were exposed to compounds and growth inhibition was measured relative to vehicle treated controls. The strain used in this assay is wt2

About 79,000 compounds went through this panel and 15% of them were active in at least one assay; those are over-represented in the sample as a whole. Unmarked numbers belong to inactive results. Activity calls are given as the source filed them. Cut-off read from the data, not from the text of the source: active = growth inhibition above about 70%; inactive = the rest.

With `NNC(=S)Nc1cccc(Cl)c1`, the growth inhibition by setting is: (at 1.2 µM) -27%; (at 3.7 µM) -23%; (at 11.0 µM) -25%; (at 33.0 µM) 8%; (at 100.0 µM) 87% (active).

Regarding `Cc1ccc(Nc2c3c(c(C#N)c4nc5ccccc5n24)CCCC3)cc1`, the growth inhibition is, setting by setting: (at 1.2 µM) 4%; (at 3.7 µM) -8%; (at 11.0 µM) 59%; (at 33.0 µM) 74% (active); (at 100.0 µM) 72% (active).

With `N#C/C(=C\c1ccccc1)c1ccccc1F`, the growth inhibition is -3% (at 1.2 µM); -2% (at 3.7 µM); -1% (at 11.0 µM); -1% (at 33.0 µM); 4% (at 100.0 µM).

In the case of `Cc1cc(O)c2c(c1)C(=O)C=C(Br)C2=O`, the growth inhibition runs as follows: (at 1.2 µM) -4%; (at 3.7 µM) 7%; (at 11.0 µM) 54%; (at 33.0 µM) 99% (active); (at 100.0 µM) 97% (active).

Take `CC(C)c1cccc(O)c(=O)c1`: the growth inhibition was 9% (at 1.2 µM); 14% (at 3.7 µM); 13% (at 11.0 µM); 70% (active) (at 33.0 µM); 99% (active) (at 100.0 µM).

Take `C/C(=N\NC(=S)NC1CCCC1)c1ccccn1`: the growth inhibition is, setting by setting: (at 1.2 µM) -3%; (at 3.7 µM) 71% (active); (at 11.0 µM) 99% (active); (at 33.0 µM) 99% (active); (at 100.0 µM) 99% (active).

In the case of `CCCCC(CC)C(=O)Oc1ccc(C(=O)c2ccccc2)c(O)c1` (stereo not given), the growth inhibition (at 1.2 µM) is -18%; the growth inhibition (at 3.7 µM) is -7%; the growth inhibition (at 11.0 µM) is -4%; the growth inhibition (at 33.0 µM) was 37%; the growth inhibition (at 100.0 µM) is 97% (active).

As for `Cc1ccc(I)cc1N=C=S`, the growth inhibition is, setting by setting: (at 1.2 µM) -21%; (at 3.7 µM) -12%; (at 11.0 µM) 4%; (at 33.0 µM) 82% (active); (at 100.0 µM) 99% (active).

These data come from PubChem BioAssay (NCI).
